Screening data deposited in PubChem by National Center for Advancing Translational Sciences (NCATS).
D2 antag: HTS Assay for Allosteric Antagonists of the Human D2 Dopamine Receptor: Primary Screen for Antagonists. AID 485344, 2010. HEK293 TREx D2 cells, calcium flux, dopamine EC80. hit rate 2% among 340,000. inhibition, % at 10 µM; in the data active = inhibition above about 30%; inactive = below that, where a call was filed
Target sequence (P14416 whole entry, looked up): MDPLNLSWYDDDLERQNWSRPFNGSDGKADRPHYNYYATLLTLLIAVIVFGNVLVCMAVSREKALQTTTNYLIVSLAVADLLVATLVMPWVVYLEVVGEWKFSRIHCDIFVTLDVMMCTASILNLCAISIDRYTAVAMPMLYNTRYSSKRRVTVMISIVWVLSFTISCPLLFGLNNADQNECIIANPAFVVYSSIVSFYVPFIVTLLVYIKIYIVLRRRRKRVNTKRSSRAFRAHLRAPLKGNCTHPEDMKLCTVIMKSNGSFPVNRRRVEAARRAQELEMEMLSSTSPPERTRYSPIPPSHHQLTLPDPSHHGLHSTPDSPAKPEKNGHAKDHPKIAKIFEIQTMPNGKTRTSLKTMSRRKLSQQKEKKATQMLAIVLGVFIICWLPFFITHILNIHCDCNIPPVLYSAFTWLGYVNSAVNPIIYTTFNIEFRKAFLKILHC
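Cells plated overnight at 30 C with tetracycline; no-wash calcium dye, 30–90 min RT; 10 s baseline; compound pinned; 180 s read; EC80 dopamine added; another 180 s read.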
D2 ag-1: Beta-Arrestin HTS for Positive Allosteric Modulators of the Human D2 Dopamine Receptor: Agonists. hit rate 0.084% among 360,000. AID 624465, 2012. DiscoveRx PathHunter D2 beta-arrestin, luminescence, 90 min; 100% = 57 uM dopamine signal. D(2) dopamine receptor (Homo sapiens), P14416. activation, % (test concentration not listed); in the data active = activation above about 40%
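DiscoveRx PathHunter D2 beta-arrestin cells (2,100/well) attached overnight, then compound-stimulated 90 min at 37 C in HBSS/10 mM HEPES/0.1% Tween-20 buffer; beta-galactosidase complementation read by luminescence after 1 h at ambient temperature. Dopamine 57 uM final (EC100) as control.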
D2 PAM-1: HTS Assay for Positive Allosteric Modulators of the Human D2 Dopamine Receptor: Primary Screen for Potentiators; HEK293 T-REx D2, calcium flux, EC20 dopamine potentiation; hit rate 0.34% among 340,000; D(2) dopamine receptor (Homo sapiens), P14416; potentiation, % at 10 µM;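 active = potentiation over 3 SD above the plate norm, cut at about 30% in these data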
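Potentiation of an EC20 dopamine calcium response is measured in a force-coupled, tetracycline-inducible Hek293 Trex D2 line. Compound-only kinetic reads over 180 s flag agonists before dopamine addition.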
D2 ag-2: HTS Assay for Allosteric Agonists of the Human D2 Dopamine Receptor: Primary Screen for Agonists; D(2) dopamine receptor (Homo sapiens), P14416; HEK293 T-REx D2 cells, calcium flux agonist mode; activation, % at 2 µM; hit rate 0.53% among 340,000; AID 485358, 2010;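 active = activation over 3 SD above normal in the single-dose calcium agonist read, cut at about 30% in these data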
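Tetracycline-induced HEK293 T-REx cells with force-coupled D2 receptor, plated overnight at 30 C, loaded with no-wash calcium dye. After a 10 s baseline, compound was pin-added and calcium flux read kinetically for 180 s; calcium rises flagged agonists.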
D2 PAM-2: Beta-Arrestin HTS for Positive Allosteric Modulators of the Human D2 Dopamine Receptor: Potentiators. potentiation, % (no concentration beside the values). DiscoveRx D2 beta-arrestin cells, luminescence, 90 min; 100% = 57 uM dopamine signal. hit rate 0.23% among 360,000. AID 624464, 2012. D(2) dopamine receptor (Homo sapiens), P14416; in the data active = potentiation above about 50%
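D2 cells co-treated with compound plus 50 nM dopamine (EC20) for 90 min at 37 deg C to detect potentiation. Beta-arrestin recruitment was read as enzyme-fragment luminescence after 1 h at ambient temperature. Full response was set by 57 uM dopamine.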
Each line names hits and unclear results; the compound was inactive in the other large screens; ! = not confirmed by another sample. An excerpt weighted towards active compounds, which were near 2.4% of everything screened.

COC(=O)c1cc(CNC(=O)c2ccc(N3CCCC3)c([N+](=O)[O-])c2)ccc1OC	none
O=C(Nc1ccccc1)c1nc[nH]c1C(=O)N1CCc2ccccc2C1	none
O=C(c1ccccc1)N1CCCCC(Cl)C1=O (configuration not stated)	D2 antag 31.1
Cc1c(C)n(C)c2ccc(C(=O)NCCCN3CCN(c4ccc(F)cc4)CC3)cc12	none
COc1ccc(C(CNC(=O)c2cc3ccccc3o2)N2CCCC2)cc1 (configuration not stated)	D2 antag 79
CCN1/C(=C/C=C/c2oc3ccc(-c4ccccc4)cc3[n+]2CC)Oc2ccc(-c3ccccc3)cc21	D2 antag 76, D2 ag-2 149
COc1cccc(CN2CCc3ccc(NC(=O)CCc4ccc(C)cc4)cc3C2)c1O	D2 antag 30.6
CC(OC(=O)c1ccc(-n2cnnn2)cc1)C(=O)Nc1ccccc1F (configuration not stated)	none (no result: D2 antag, D2 PAM-1, D2 ag-2)
CC(=O)c1cccc(CN2CCN(Cc3ccc(C)cc3)C(CCO)C2)c1 (configuration not stated)	D2 antag 54.6
CCOC(=O)c1ccccc1NC(=O)c1cnc(N2CCOCC2)c2ccccc12	none (no result: D2 antag, D2 ag-1, D2 PAM-2)
COc1ccc(C(C)=O)cc1CC(=O)NCCCn1ccnc1	D2 PAM-1 33.5
CCOc1ccccc1N(CC)C(=O)c1cc2c(=O)n(CC)c3ccccc3c2s1	none (no result: D2 antag, D2 ag-1, D2 PAM-2)
CCOc1cc(C(=O)Nc2ccc([N+](=O)[O-])cn2)cc(OCC)c1OCC	D2 antag 69
CCOC(=O)c1c(CN2CCCCC2)n(C)c2cc(Br)c(O)c(CN(C)C)c12	D2 antag 60.5
Cc1ccc(CN2CCN(C3CCN(C(=O)Nc4ccc(C)cc4Cl)CC3)C(=O)C2=O)cc1	none (no result: D2 antag, D2 ag-1, D2 PAM-2)
O=C(OCc1nnc(-c2ccc([N+](=O)[O-])cc2)o1)C1CCN(C(=O)c2ccc(Cl)cc2)CC1	none
C=CCOc1ccc(/C=C/C(=O)OCC(=O)NC2CCCCCCC2)cc1	D2 antag 43
O=C(O)C1=C[C@@H](c2ccc3c(c2)OCO3)C[C@@H](OCc2ccc(CO)cc2)O1	none
COc1ccc(C2=NNC(=O)C2(C)Br)cc1 (configuration not stated)	none (no result: D2 antag, D2 PAM-1, D2 ag-2)
CN(c1ccccc1)S(=O)(=O)c1cccc(C(=O)NCC(c2cccs2)N2CCOCC2)c1 (configuration not stated)	none (no result: D2 antag, D2 PAM-1, D2 ag-2)
CC(=O)c1c(C)[nH]c(C(=O)COC(=O)C2CC2)c1C	D2 antag 32.4
Nc1ccn([C@H]2CC[C@@H](CO)O2)c(=O)n1	D2 antag 37.3!
COc1cc(OC)c2c(-c3ccccc3)cc(=O)oc2c1C(CC(=O)N1CCOCC1)c1ccc(N(C)C)cc1 (configuration not stated)	D2 antag 31
Cc1ccc(-n2ncc3c(=O)[nH]c(SCC(=O)NCC4CCCO4)nc32)cc1 (configuration not stated)	none (no result: D2 antag, D2 PAM-1, D2 ag-2)
NC(=O)C1CCN(CC(=O)c2c[nH]c3ccc(F)cc23)CC1	none
CCCCNC(=O)Nc1ccc2c(c1)N(C)C(=O)c1ccccc1S2	D2 antag 46
CCn1c(=O)c(C(=O)NNC(=O)c2ccccc2F)c(O)c2ccccc21	D2 ag-2 48
O=C(O)CCCn1cc(NC(=O)c2sc3ccccc3c2Cl)cn1	none
O=C(CCNC(=O)c1ccccc1)NC1CCCc2ccccc21 (configuration not stated)	none (no result: D2 ag-2)
CC(=O)Nc1ccc(S(=O)(=O)NC2(C(F)(F)F)NC(=O)N(C3CCCC3)C2=O)cc1 (configuration not stated)	D2 PAM-1 33
COc1ccc(C(=O)O)cc1Nc1nc2ccc(C)cc2n2cnnc12	none (no result: D2 antag, D2 ag-1, D2 PAM-2)
CCN(c1ccc(OC)cc1)S(=O)(=O)c1nnc(NC(=O)COc2ccccc2)s1	D2 PAM-1 37
CN1CCN(CC/C=C2/c3ccccc3Sc3ccc(S(=O)(=O)N(C)C)cc32)CC1	D2 antag 80
Cc1occc1C(=O)Nc1c(F)cc(F)cc1Br	D2 antag 34
O=C1CC(c2ccc3c(c2)OCO3)c2cc3c(cc2N1)OCO3 (configuration not stated)	none
